Giardia FBPA inh: Giardia lamblia aldolase inhibition; AID 2451; purified Giardia FBPA; A8B2U2; Potency, µM (doses to about 59.6 µM), for inactives: top-dose activity, negative = inhibition, usual class: inhibitors; actives 0.71% (n = 290,000); note: potency is the fitted concentration of half-maximal effect; % is set by controls: 0 for no effect and ±100 for the full control effect; nearly all actives have a fitted effect of over 55% in size
Target sequence (A8B2U2 whole entry, looked up): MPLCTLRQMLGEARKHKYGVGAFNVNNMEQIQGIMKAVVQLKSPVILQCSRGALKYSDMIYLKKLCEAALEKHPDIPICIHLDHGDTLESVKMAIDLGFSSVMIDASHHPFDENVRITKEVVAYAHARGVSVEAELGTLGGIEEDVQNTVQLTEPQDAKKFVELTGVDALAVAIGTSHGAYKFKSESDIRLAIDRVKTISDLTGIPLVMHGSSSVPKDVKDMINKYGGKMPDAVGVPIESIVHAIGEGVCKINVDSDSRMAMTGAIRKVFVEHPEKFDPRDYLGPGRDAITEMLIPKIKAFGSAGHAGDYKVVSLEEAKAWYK
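40 nM FBPA preincubated 10 min at RT with compound (up to 57.5 uM final), then substrate plus GAPDH/TPI/NAD/arsenate coupling and diaphorase/resazurin added. Fluorescence read after 20 min at RT, 525/598 nm.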
Pf growth 96h: P. falciparum growth inhibition at 96 hour, primary screen for plastid delayed-death inhibitors; actives 6.9% (n = 320,000); Potency, µM (doses to about 28.7 µM), for inactives: at the highest dose activity change, negative = inhibition, hits mostly inhibitors; P. falciparum luciferase reporter growth, 96 h; note: potency is the fitted concentration of half-maximal effect; % is set by controls: 0 for no effect and ±100 for the full control effect
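Two parasite generations (96 h, 37 C, 5% CO2) of compound exposure in infected erythrocytes (0.05% parasitemia, 2% hematocrit). Luciferase-reporter P. falciparum; decreased luminescence indicates inhibited growth, aimed at apicoplast-acting delayed death.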
Pf growth 48h: P. falciparum growth inhibition at 48 hours (one generation); actives 5.9% (n = 310,000); Potency, µM (series often up to 28.7 µM), for inactives: top-dose activity change, negative = inhibition, most hits filed as inhibitors; AID 504832; P. falciparum luciferase growth in erythrocytes, 48 h; note: potency is the fitted concentration of half-maximal effect; % is set by controls: 0 for no effect and ±100 for the full control effect
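Luminescence readout; reporter = integrated firefly luciferase in P. falciparum. RBC culture at 2% hematocrit, 0.1% parasitemia final, 37 C/5% CO2; decreased signal taken as growth inhibition.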
Shiga inhibitor: Shiga toxin inhibition; inhibition, % at 38.7 µM; Vero cells, Shiga toxin protein synthesis inhibition reporter; actives 9.2% (n = 290,000); in the data active = inhibition mostly above about 28%, no sharp cut-off; inactive = mostly below about 43%; note: 0% is about no effect
Cycloheximide cs: affects cycloheximide protein synthesis inhibition readout, counter-screen | cell reporter, cycloheximide protein synthesis inhibition counterscreen | max response, % | actives 12% (n = 300,000); in the data active = max response mostly above about 13%, no sharp cut-off; inactive = mostly below about 14%; note: read at 38.3 µM for the half of the compounds with a filed dose; 0% is about no effect
NS1 inh: inhibitors of influenza NS1 protein function. actives 0.4% (n = 270,000). Potency, µM (titrated, usually from 46.1 µM), without a hit: top-dose activity, positive = more growth; calls by dose curve; note: potency is the fitted concentration of half-maximal effect; actives are rising curves; nearly all actives have a fitted effect of over 50% in size
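Compounds were scored for reversing the slow growth caused by influenza A NS1 in S. cerevisiae, measured by optical density at 600 nm. Assay medium contained 2% galactose at pH 6.0; NS1-free yeast of the same strain were the positive control.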
* hit, by the source's call; i = inactive; ? = inconclusive; / = not tested or not shown. Compounds with a hit are over-represented: about 21% of the library has one in this group of screens. Unless noted, calls come from the whole dose curve; as a rule, active = well fitted curve in the direction sought with a large enough effect; inconclusive = small, poorly fitted or top-dose-only effect, or another doubt; inactive = no such curve, though single readings can be large; an effect the other way counts as inactive or inconclusive.

SMILES	Giardia FBPA inh	Pf growth 96h	Pf growth 48h	Shiga inhibitor	Cycloheximide cs	NS1 inh
CCCNC(=S)NC1CC2CCCC(C1)N2Cc1ccc(F)cc1 (stereo not given)	?	?	?	-8	-7	29%
CCCCc1nc2cc(C(=O)N3CCNC(=O)C3CC(=O)OC)ccc2o1 (stereo not given)	5%	?	29%	8	15*	6%
CCOC(=O)c1sc(=NC(=O)c2cc(OC)c(OC)c(OC)c2)n(C)c1C	1%	?	-7%	-12	0	?
CCOC(=O)Nc1ccc2c(c1)N(C(=O)N1CCN(C)CC1)c1ccccc1S2	0%	?	?	14	-2	-5%
CN(C)S(=O)(=O)c1cccc(C(=O)Nc2ccccc2Cl)c1	8%	/	32%	25	14	-2%
Cc1ccc(-c2c[n+](CC(=O)c3ccc(Br)cc3)c3n2CCCCC3)cc1	5%	-18%	5.2µM*	28	10	/
COc1ccc(C(=O)OCC(=O)N(C)C2CCS(=O)(=O)C2)cc1S(=O)(=O)N1CCCc2ccccc21 (stereo not given)	7%	32%	36%	41	20*	/
CCOc1cc(C(=O)OCC(=O)Nc2ccc(F)cc2Cl)ccc1OCC(=O)N1CCOCC1	/	27%	-1%	/	/	/
COC(=O)CCC(=O)OC1(C)C(=O)C2=CN(CCCCO)C(c3ccc(OC)cc3)=CC2=C(Br)C1=O (stereo not given)	5µM*	?	?	7	-1	-6%
COc1cc(OC)cc(C(=O)Nc2cccc3cccnc23)c1	10%	17%	32%	-5	-2	14%
O=C(NCCCN1CCOCC1)c1ccc(Br)cc1	1%	-1%	/	30	9	3%
Cc1oc(-c2ccccc2Cl)nc1CS(=O)(=O)CC(=O)NC1CCCC1	6%	?	?	3	-2	-11%
COc1ccc(Cc2nnc(Cl)c3ccccc23)cc1OC	-27%	2%	-7%	-2	-2	1%
O=C(COc1ccccc1F)NNC(=O)c1cccc(-n2cccc2)c1	/	45%	7%	-7	-3	-7%
Cc1noc(C(=O)Nc2cccc(O)c2)c1Cl	1%	103%	79%	76*	43*	-7%
Clc1ccccc1C(Nc1cnccn1)Nc1cnccn1	/	/	/	/	/	-3%
O=C(CCCc1ccccc1)Nc1ccc(S(=O)(=O)N2CCOCC2)cc1	0%	10µM*	?	1	8	-9%
COc1cccc(-c2nc(C(=O)NCCCN3CCOCC3)cc3c2[nH]c2ccccc23)c1	-1%	8.3µM*	13µM*	1	1	-10%
COc1ccc(-c2cn3cccnc3n2)cc1NC(=O)Nc1cc(C)ccc1C	/	12µM*	?	/	/	/
C1=Nc2ccccc2CN1c1ccccc1	?	-9%	126%	93*	65*	33%
COC(=O)c1c(C)oc(C)c1S(=O)(=O)NCc1cccs1	-10%	3%	1%	-3	2	-6%
COC(=O)CN1C(c2ccc(OC)cc2)=Nc2ccc(Cl)cc2C1c1ccccc1 (stereo not given)	0%	10µM*	15µM*	-6	-6	4%
CCCn1c(C)nc2c(NCCN(C(C)C)C(C)C)nc(C)nc21	4%	/	/	/	/	/
CN1/C(=C\C(=O)c2cccs2)C(C)(C)c2ccccc21	-16%	21%	9.3µM*	16	25*	-23%
C#CCOCCOCCOCCNc1nc(N2CCN(C(=O)[C@H](CCC(=O)O)n3cc(C(N)CC(C)C)nn3)CC2)nc(N2CCN(C(=O)[C@H](Cc3ccc(O)cc3)n3cc(C(N)CC(C)C)nn3)CC2)n1 (stereo not given in full)	-12%	?	?	-10	-3	2%
SMILES	Giardia FBPA inh	Pf growth 96h	Pf growth 48h	Shiga inhibitor	Cycloheximide cs	NS1 inh
O=C(CN1C(=O)CCSc2ccc(S(=O)(=O)N3CCOCC3)cc21)Nc1cccc(F)c1	1%	5%	?	-5	5	5%
CCOC(=O)c1sc(NC(=O)CN2C(=O)NC3(CCCCCCC3)C2=O)c(C(=O)OCC)c1C	1%	9.3µM*	8.3µM*	2	14	-4%
CC1CC=CC2C1C(=O)N(Cc1ccccc1)C2c1ccc2ccccc2c1Br (stereo not given)	-11%	/	/	-2	9	/
O=C(NCCOc1ccccc1)C(=O)c1c[nH]c2ccccc12	0%	31%	40%	44	20*	-7%
COC(=O)c1sccc1NC(=O)Nc1ccc(OC)c(OC)c1	/	?	?	-6	12	-6%
Cc1nc(NC(=O)CC(C)C)sc1-c1csc(Nc2ccc(Cl)cc2)n1	-1%	4.7µM*	10µM*	-15	2	23%
Oc1ccc(-c2nnc(-c3ccc(O)cc3)nn2)cc1	2%	?	?	25	26*	6%
[O-]/C(=C(\C(=S)Nc1ccc(SC(F)F)cc1)[n+]1cccc(CO)c1)c1ccc(Cl)s1	-18%	?	-16%	-5	12	/
O=C(Nc1ccc2cn[nH]c2c1)c1ccc(Cl)c(S(=O)(=O)N2CCOCC2)c1	-1%	?	?	5	45*	6%
Cc1ccc(NC(=O)/C=C/c2cccc(C(F)(F)F)c2)cc1	-1%	2%	-12%	-8	13	-3%
CC(=O)NC(=S)Nc1ccc(S(=O)(=O)N2CCOCC2)cc1	2%	-6%	14%	3	-2	3%
CCOc1ccc(S(=O)(=O)NCCC(=O)Nc2cccc(C(=O)OC)c2)cc1	8%	36%	12%	14	-1	-8%
CCOc1ccc(N2C(=O)CC(NC3CCN(C(=O)c4cccs4)CC3)C2=O)cc1 (stereo not given)	5%	9%	?	-3	-2	-21%
COc1ccc(CN(C(=O)CN2C(=O)COc3ccccc32)C2CCCC2)c(OC)c1	6%	/	?	6	-3	-12%
O=c1cc(-c2ccccc2)oc2cc(O)ccc12	3%	/	/	77*	51*	/
Cc1[nH]c2ccccc2c1/C=N/Nc1nc(Nc2ccccc2)nc(N2CCOCC2)n1	-9%	?	?	16	20*	-54%
CC(C)C[C@H](NC(=O)[C@H](CC(C)C)NC(=O)[C@@H](Cc1c[nH]c2ccccc12)NC(=O)[C@H](Cc1ccccc1)NC(=O)[C@@H](Cc1c[nH]c2ccccc12)NC(=O)[C@H](CCC(N)=O)NC(=O)[C@H](CCC(N)=O)NC(=O)[C@@H]1CCCN1C(=O)[C@H](CCCCN)NC(=O)[C@@H]1CCCN1C(=O)[C@H](N)CCCN=C(N)N)C(N)=O	1%	/	/	-7	-3	/
Cc1ccc(-c2nn(-c3ccccc3)cc2CN(Cc2ccccc2)C(=O)c2ccco2)o1	2%	12µM*	/	-3	-1	15%
CCN1/C(=C/c2cccc[n+]2C)Sc2ccc(OC)cc21	3%	-27%	1µM*	-9	2	-4%
CC(C)(C)c1ccc(C(=O)Nc2nnc(SCC(=O)NCC3CCCO3)s2)cc1 (stereo not given)	/	-53%	-1%	110*	56*	5%

Compound activity as filed in PubChem.
